# Experimental data taken from PubChem BioAssay (Tox21).
# Values joined by “and” are separate entries in the source; they are usually repeats but may differ in a detail not shown here. Equal values may be shown once. Results filed as inconclusive are left out. Entries that show only a call come without a potency. The source holds several records for some structures; these can differ, active in one and inactive in another. Active and inactive are the calls of the source. Unless noted, the call rests on the fitted dose curve; in most records, active means well fitted curve in the direction sought with a large enough effect in the repeat runs; inconclusive means weak or mixed curves; inactive means no such curve, though single readings can be large; an effect the other way counts as inactive or inconclusive.
# Key:
# [1] = A CellTox Green Cytotoxicity Assay to monitor cytotoxicity in HepG2 cells - 0 hour (AID 1224882); further: nearly all actives have a fitted effect of over 35% in size
# How it was run: (§1)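 HepG2, 600 cells/well premixed w/ CellTox Green; 5 h settle, 37 C/5% CO2; pintool cpd add (DMSO); 37 C, 40 h; fluorescence read at 0, 8, 16, 24, 32, 40 h.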
# [2] = A CellTox Green Cytotoxicity Assay to monitor cytotoxicity in HepG2 cells - 32 hour (AID 1224883); further: nearly all actives have a fitted effect of over 50% in size; further: potency means the concentration at half of the fitted maximal effect
# How it was run: as §1
# [3] = A CellTox Green Cytotoxicity Assay to monitor cytotoxicity in HEK293 cells - 8 hour (AID 1224884); further: nearly all actives have a fitted effect of over 35% in size; further: potency means the concentration at half of the fitted maximal effect
# How it was run: (§2)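 Read-out: fluorescence of a cell-impermeant cyanine dye staining DNA of dead cells, proportional to cytotoxicity. HEK293, 600 cells/well with reagent, compound (23 nL DMSO) added after 5 h; reads at 0, 8, 16, 24, 32, 40 h.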
# [4] = qHTS RealTime-Glo MT Cell Viability Assay in HepG2 cells - 16 hour (AID 1224885); further: nearly all actives have a fitted effect of over 50% in size; further: potency means the concentration at half of the fitted maximal effect
# How it was run: (§3)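 Viability was tracked continuously by NanoLuc luminescence from prosubstrate reduced by living HepG2 cells, at successive time points over 40 h of compound exposure. Cells with reagent were preincubated 5 h at 37 °C before compound addition.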
# [5] = qHTS RealTime-Glo MT Cell Viability Assay in HEK293 cells - 24 hour (AID 1224886); further: nearly all actives have a fitted effect of over 50% in size; further: potency means the concentration at half of the fitted maximal effect
# How it was run: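 Viability tracked continuously by luminescence as live cells reduce a prosubstrate for NanoLuc; HEK293 cells preincubated 5 h, compound-treated at 37 C, and read at 0, 8, 16, 24, 32 and 40 h.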
# [6] = qHTS RealTime-Glo MT Cell Viability Assay in HEK293 cells - 8 hour (AID 1224887); further: nearly all actives have a fitted effect of over 50% in size; further: potency means the concentration at half of the fitted maximal effect
# How it was run: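 Luminescence readout at each listed time point; HEK293, 600 cells/well, RealTime-Glo MT reagent added with cells; compounds pinned (23 nL in DMSO) after 5 h at 37 C; continuous culture at 37 C.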
# [7] = qHTS RealTime-Glo MT Cell Viability Assay in HepG2 cells - 0 hour (AID 1224889); further: nearly all actives have a fitted effect of over 50% in size
# How it was run: as §3
# [8] = A CellTox Green Cytotoxicity Assay to monitor cytotoxicity in HepG2 cells - 8 hour (AID 1224890); further: nearly all actives have a fitted effect of over 45% in size; further: potency means the concentration at half of the fitted maximal effect
# How it was run: as §1
# [9] = qHTS assay to identify small molecule antagonists of the estrogen receptor alpha (ER-alpha) signaling pathway using the BG1 cell line in the presence of 0.1 nM 17-beta-estradiol - cell viability counter screen (AID 1259241); further: nearly all actives have a fitted effect of over 40% in size
# How it was run: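 Viability in VM7Luc4E2 cells after 22 hr compound exposure under 0.1 nM 17beta-estradiol stimulation, by CellTiter-Fluor.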
# [10] = qHTS assay to identify small molecule antagonists of the androgen receptor (AR) signaling pathway using the MDA cell line in the presence of 0.5 nM R1881 - cell viability counter screen (AID 1259242); further: nearly all actives have a fitted effect of over 45% in size; further: potency means the concentration at half of the fitted maximal effect
# How it was run: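 Live-cell protease fluorescence, CellTiter-Fluor, 30 min at 37C. Cells: MDA-kb2, 3,000/well, preincubated 5 hr. Compounds plus 0.5 nM R1881 final, 16 hr, 37C, 0% CO2.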
# [11] = biological target: Androgen receptor (Homo sapiens) (UniProt P10275); experiment: qHTS assay to identify small molecule antagonists of the androgen receptor (AR) signaling pathway using the MDA cell line in the presence of 0.5 nM R1881 (AID 1259243); further: nearly all actives have a fitted effect of over 50% in size; further: potency means the concentration at half of the fitted maximal effect
# How it was run: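 MDA-kb2, MMTV-luc (AR/GR elements); 3,000 cells/well; cpd + 0.5 nM R1881 final; 16 hr 37C, 0% CO2; ONE-Glo 30 min RT; luminescence.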
# [12] = biological target: Estrogen receptor (Homo sapiens) (UniProt P03372); experiment: qHTS assay to identify small molecule antagonists of the estrogen receptor alpha (ER-alpha) signaling pathway using the BG1 cell line in the presence of 0.1 nM 17-beta-estradiol (AID 1259244); further: nearly all actives have a fitted effect of over 50% in size; further: potency means the concentration at half of the fitted maximal effect
# How it was run: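 Luminescence after ONE-Glo (30 min, room temperature) measured ERE-luciferase activity in VM7Luc4E2 cells treated 22 h with compound and 0.1 nM final 17beta-estradiol as stimulator.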
# [13] = qHTS assay to identify small molecule phospholipidosis (PLD) inducers (AID 1259344; active means well fitted curve in the direction sought with a large enough effect; an effect the other way counts as inactive or inconclusive)
# How it was run: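 Phospholipid accumulation was scored by imaging: fixed, Hoechst-counterstained HepG2 cells stained with LipidTOX Red after 24 h compound exposure at 37 C. Read-outs were pit count and pit intensity per well or per cell, with amiodarone and DMSO controls.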
# [14] = qHTS assay to identify small molecule HDAC inhibitors - cell viability counter screen (AID 1259365)
# How it was run: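 Cytotoxicity was gauged in wild-type HCT-116 cells after a brief 2hr treatment with DMSO-dissolved compounds at 37C and 5% CO2, using CellTiter-Glo luminescence developed for 30min at room temperature.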
# [15] = qHTS assay to identify small molecule antagonists of the sonic hedgehog signaling (Shh) pathway - cell viability counter screen (AID 1259367); further: nearly all actives have a fitted effect of over 55% in size; further: potency means the concentration at half of the fitted maximal effect
# How it was run: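 Viability was read by CellTiter-Fluor fluorescence in the same wells, reagent added 23 hr into compound treatment and incubated 1 hr at 37C. The 3T3 Gli1-Luc reporter cells (2,000/well) received conditioned medium after compound and ran 24 hr.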
# [16] = qHTS assay to identify small molecule agonists of the sonic hedgehog signaling (Shh) pathway (AID 1259368; calls by dose curve;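 further: NIH/3T3-derived 3T3Gli1-Luc cells carrying a stable Gli1-driven firefly luciferase reporter; series mostly up to about 92 µM; nearly all actives have a fitted effect of over 15% in size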)
# How it was run: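 Read-out: firefly luciferase luminescence from a Gli1 response element reporter stably integrated in NIH/3T3-derived 3T3Gli1-Luc cells, measured 30 min at room temperature after reagent addition. Compound exposure lasted 24 hr at 37 C, 5% CO2.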
# [17] = qHTS assay to identify small molecule antagonists of the sonic hedgehog signaling (Shh) pathway (AID 1259369; calls by dose curve; further: nearly all actives have a fitted effect of over 45% in size; further: potency means the concentration at half of the fitted maximal effect)
# How it was run: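 Luminescence readout: firefly Luc under Gli1 response element in 3T3Gli1-Luc cells (NIH/3T3 clone). Antagonist mode, stimulation by conditioned medium; compound exposure 24hr at 37 C, 5% CO2.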
# [18] = A CellTox Green Cytotoxicity Assay to monitor cytotoxicity in HEK293 cells - 16 hour (AID 1224888); further: nearly all actives have a fitted effect of over 35% in size; further: potency means the concentration at half of the fitted maximal effect
# How it was run: as §2
# [19] = qHTS assay to identify small molecule HDAC inhibitors (AID 1259364); further: potency means the concentration at half of the fitted maximal effect;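 further: wild-type HCT-116 cells with endogenous class I/II HDAC activity; nearly all actives have a fitted effect of over 45% in size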
# How it was run: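 HCT-116 (wild type), 1,500 cells/well, overnight; compound 2 hr 37C 5% CO2; HDAC-Glo I/II reagent 30 min RT; luminescence readout.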
# [20] = qHTS assay to identify small molecule agonists of the sonic hedgehog signaling (Shh) pathway - cell viability counter screen (AID 1259366); further: nearly all actives have a fitted effect of over 50% in size; further: potency means the concentration at half of the fitted maximal effect
# How it was run: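 Stable Gli1-Luc NIH/3T3 clone, 2,000 cells/well. Compound exposure 24hr at 37C. Read-out: CellTiter-Fluor fluorescence.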
# Chain of Androgen receptor (Homo sapiens) (P10275 whole entry, looked up): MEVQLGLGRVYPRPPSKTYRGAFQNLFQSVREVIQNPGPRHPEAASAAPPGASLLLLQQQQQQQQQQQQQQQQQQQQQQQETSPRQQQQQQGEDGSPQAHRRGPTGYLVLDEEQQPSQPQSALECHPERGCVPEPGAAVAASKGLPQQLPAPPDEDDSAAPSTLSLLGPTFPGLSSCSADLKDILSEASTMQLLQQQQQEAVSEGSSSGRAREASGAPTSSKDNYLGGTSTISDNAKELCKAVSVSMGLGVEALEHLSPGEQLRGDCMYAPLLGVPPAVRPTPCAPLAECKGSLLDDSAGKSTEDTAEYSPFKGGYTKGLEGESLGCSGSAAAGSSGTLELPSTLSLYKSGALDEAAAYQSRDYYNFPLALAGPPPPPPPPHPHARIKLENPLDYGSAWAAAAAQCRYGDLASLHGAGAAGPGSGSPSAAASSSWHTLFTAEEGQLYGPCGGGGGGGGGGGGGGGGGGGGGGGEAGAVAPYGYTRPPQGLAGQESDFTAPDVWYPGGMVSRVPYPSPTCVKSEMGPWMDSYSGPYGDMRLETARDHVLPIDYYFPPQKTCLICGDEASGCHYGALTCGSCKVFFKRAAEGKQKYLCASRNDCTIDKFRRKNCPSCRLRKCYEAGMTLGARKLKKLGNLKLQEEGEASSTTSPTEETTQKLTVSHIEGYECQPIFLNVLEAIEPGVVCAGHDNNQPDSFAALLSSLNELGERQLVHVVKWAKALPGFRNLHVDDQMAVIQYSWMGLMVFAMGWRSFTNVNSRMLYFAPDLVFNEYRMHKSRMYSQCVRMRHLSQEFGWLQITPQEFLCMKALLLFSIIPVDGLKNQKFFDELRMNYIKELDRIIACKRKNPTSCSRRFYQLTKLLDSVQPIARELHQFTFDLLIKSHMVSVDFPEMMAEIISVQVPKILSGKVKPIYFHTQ
# Chain of Estrogen receptor (Homo sapiens) (P03372 whole entry, looked up): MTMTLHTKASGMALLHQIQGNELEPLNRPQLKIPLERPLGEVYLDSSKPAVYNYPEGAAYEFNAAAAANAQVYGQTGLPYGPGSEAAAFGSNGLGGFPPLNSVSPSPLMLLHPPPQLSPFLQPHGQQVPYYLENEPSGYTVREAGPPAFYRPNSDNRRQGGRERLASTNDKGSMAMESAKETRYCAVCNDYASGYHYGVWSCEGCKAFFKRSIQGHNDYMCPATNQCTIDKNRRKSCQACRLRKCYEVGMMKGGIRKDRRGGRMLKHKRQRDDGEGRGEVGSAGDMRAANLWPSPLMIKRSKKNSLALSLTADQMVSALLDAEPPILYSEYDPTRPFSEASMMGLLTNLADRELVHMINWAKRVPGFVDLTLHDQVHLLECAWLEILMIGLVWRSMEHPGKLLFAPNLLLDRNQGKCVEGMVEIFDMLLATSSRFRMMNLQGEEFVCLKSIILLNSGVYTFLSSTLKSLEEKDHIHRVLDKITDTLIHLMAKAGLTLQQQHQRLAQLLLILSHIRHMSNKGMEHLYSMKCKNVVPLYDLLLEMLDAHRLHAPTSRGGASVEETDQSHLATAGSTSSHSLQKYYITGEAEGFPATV
Compound,Potency [1],Potency [2],Potency [3],Potency [4],Potency [5],Potency [6],Potency [7],Potency [8],Potency [9],Potency [10],Potency [11],Potency [12],Potency [13],Potency [14],Potency [15],Potency [16],Potency [17],Potency [18],Potency [19],Potency [20]
CCOc1ccccc1C(N)=O,inactive,inactive,inactive,inactive,inactive,inactive,inactive,inactive,inactive,inactive,inactive,inactive,inactive,inactive,inactive,inactive,inactive,–,–,–
NNCCc1ccccc1,inactive,inactive,inactive,inactive,inactive,inactive,–,inactive,inactive,inactive,–,–,inactive,inactive,inactive,–,inactive,inactive,inactive,inactive
CCC[C@H](N[C@@H](C)C(=O)N1[C@H](C(=O)O)C[C@@H]2CCCC[C@@H]21)C(=O)OCC,inactive,inactive,inactive,inactive,inactive,inactive,inactive,–,–,inactive,–,inactive,inactive,inactive,inactive,inactive,inactive,inactive,inactive,inactive
O=C(O)c1cccc(C(=O)O)c1,inactive,inactive,inactive,inactive,inactive,inactive,inactive,–,inactive,inactive,–,inactive,–,–,inactive,inactive,inactive,inactive,inactive,inactive
O=C(OCc1ccccc1)c1ccc(O)cc1,inactive,49 µM (active) and inactive,inactive,inactive,inactive,inactive,–,inactive,–,inactive,–,inactive,inactive,inactive,68.6 µM (active) and inactive,inactive,43.3 µM (active) and inactive,inactive,12.2 µM (active) and 11.9 µM (active),–
CCN(CC)c1ccc2c(C)cc(=O)oc2c1,inactive,inactive,inactive,inactive,34.9 µM (active),inactive,inactive,inactive,–,inactive,–,inactive,–,inactive,–,inactive,24.5 µM (active) and 54.5 µM (active),inactive,–,–
C1COC(NC(C2CC2)C2CC2)=N1,inactive,inactive,inactive,inactive,inactive,inactive,inactive,inactive,inactive,inactive,–,inactive,inactive,–,inactive,inactive,inactive,inactive,inactive,inactive
Cc1cc(OCCOCC[N+](C)(C)Cc2ccccc2)ccc1C(C)(C)CC(C)(C)C,inactive,15.4 µM (active) and 9.52 µM (active),23.9 µM (active),17.3 µM (active) and 21.3 µM (active),12.2 µM (active) and 8.49 µM (active),48.7 µM (active) and 23.9 µM (active),inactive,21.7 µM (active) and 21.3 µM (active),–,43 µM (active) and 26.6 µM (active),13.6 µM (active) and 13.3 µM (active),60.8 µM (active) and 29.8 µM (active),inactive,–,–,inactive,10.8 µM (active) and 6.68 µM (active),38.7 µM (active) and 23.9 µM (active),–,48.3 µM (active)
O=C(Oc1ccccc1)c1ccccc1O,inactive,inactive,inactive,inactive,inactive,inactive,–,inactive,inactive,inactive,–,inactive,inactive,–,inactive,inactive,inactive and 54.5 µM (active),inactive,–,inactive
CCCCN(CCO)CCCC,inactive,inactive,inactive,inactive,inactive,inactive,inactive,inactive,inactive,inactive,–,inactive,–,inactive,inactive,inactive,inactive,inactive,inactive,–
Nc1nc2ccccc2[nH]1,inactive,inactive,inactive,inactive,inactive,inactive,inactive,inactive,inactive,inactive,–,inactive,–,inactive,inactive,inactive,inactive,inactive,inactive,inactive
C#CC(C)(CC)OC(=O)c1ccccc1C(=O)O (stereo unspecified),inactive,inactive,inactive,inactive,inactive,inactive,–,inactive,–,inactive,inactive,inactive,–,–,inactive,inactive,–,inactive,inactive,inactive
